# Experimental data: PubChem BioAssay AID588852 (The Scripps Research Institute Molecular Screening Center, 2011)
# In all, about 360,000 compounds went through this assay and about 4,600 (1.3%) were called active. The sample as a whole holds a higher share of actives than the screen did. Values without a mark were called inactive.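 How the source made its calls: active means percent inhibition above its own plate's cutoff, namely the mean of that plate's compound wells plus 3 SD; inactive means the rest.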 Peptide text beside a SMILES is read from it. * marks the point of attachment. Bz = O=C(c1ccccc1)*
# Target: Muscarinic acetylcholine receptor M1 (Homo sapiens) (UniProt P11229)
# Sequence (P11229 whole entry, looked up): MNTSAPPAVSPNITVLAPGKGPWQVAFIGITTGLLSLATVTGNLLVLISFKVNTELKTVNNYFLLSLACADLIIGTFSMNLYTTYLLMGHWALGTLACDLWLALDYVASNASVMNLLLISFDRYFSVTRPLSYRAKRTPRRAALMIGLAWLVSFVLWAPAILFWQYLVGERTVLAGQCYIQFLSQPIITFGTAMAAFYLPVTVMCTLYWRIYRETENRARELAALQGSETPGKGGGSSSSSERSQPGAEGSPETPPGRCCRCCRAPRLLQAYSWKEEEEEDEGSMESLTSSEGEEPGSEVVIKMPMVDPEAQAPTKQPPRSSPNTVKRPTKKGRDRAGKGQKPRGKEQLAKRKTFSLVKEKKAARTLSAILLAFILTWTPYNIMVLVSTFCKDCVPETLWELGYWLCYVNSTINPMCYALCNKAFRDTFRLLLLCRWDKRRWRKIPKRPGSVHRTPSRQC
# Test: human M1 muscarinic receptor antagonists, primary screen, CHO-K1 cells, Fluo-8 calcium fluorescence, 1536-well (AID 588852);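 further: peak over basal fluorescence ratio during 140 s after agonist addition; 0% = ACh EC80 plus DMSO and 100% = DMSO alone without agonist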
# Settings: CHO-K1 hM1, Fluo-8 calcium fluorescence, ACh EC80 antagonist; at 3 µM; hits give high values
row,Structure (SMILES),inhibition
1,Nc1nc2c(ncn2[C@@H]2O[C@H](CNS(=O)(=O)N3CCc4ccccc4C3)[C@@H](O)[C@H]2O)c(=O)[nH]1,-4.64%
2,O=C(Nc1ccc2c(c1)OCCO2)C(C1CC1)N1CCC(Cc2ccccc2)CC1 (stereo not drawn),34.6%
3,COc1ccc(OC)c(C(=O)NC2CCCc3c2cnn3-c2cc(C)cc(C)c2)c1 (stereo not drawn),-5.27%
4,CC(=O)Nc1ccc(-c2cn3cccnc3n2)cc1,-2.56%
5,O=C(Cc1ccc(Cl)cc1)NC(=S)Nc1ccccc1O,64.7% (active)
6,COc1cccc(C(=O)OCC(=O)c2[nH]c(C)c(C(C)=O)c2C)c1,8.52%
7,CCOc1ccc(OCc2ccc(C(=O)N(C)c3ccccc3)o2)cc1,-7.87%
8,C[C@H](NC(=O)CC[C@H]1O[C@@H](n2ccc(=O)[nH]c2=O)[C@H](O)[C@@H]1O)c1cccc2ccccc12,-22.7%
9,Cn1c(=O)n(C)c2cc(S(=O)(=O)Nc3ccc(F)cc3)ccc21,0.75%
10,O=C(CSc1nc2nccnc2c(=O)n1Cc1cccs1)Nc1ccccc1F,9.12%
11,O=C(NC(Cc1ccccc1)C(=O)N1CCCC1C(=O)O)c1ccccc1 (stereo not drawn) (Bz-Phe-Pro-OH; configuration not given here),-9.18%
12,Cn1c(SCC(=O)N2CCCc3ccccc32)nc2ccccc2c1=O,31.9% (active)
13,COc1ccc(S(=O)(=O)NC(C)C(=O)NCc2ccncc2)cc1Cl (stereo not drawn),25.1% (active)
14,Cc1ccc(Sc2ccc(NC(=O)c3ccc(F)cc3)cc2C#N)cc1,9.62%
15,Cc1ccc(SCC(=O)N2CCN(c3ccc(F)cc3)CC2)cc1,1.11%
16,Cc1ccc(CN2CC(N3CCC(Cc4ccccc4)CC3)CS2(=O)=O)cc1 (stereo not drawn),-11.4%
17,COc1cc(/C=C2/SC(=S)N(Cc3ccccc3)C2=O)cc(OC)c1O,30.7% (active)
18,O=C(CN1CCN(c2ccccc2O)CC1)NC(=O)NCc1ccccc1,-3.68%
19,Fc1ccc(CNCc2ccc(Br)cc2)cc1,-0.53%
20,C/C=C(\C)C(=O)NCCN1C2=NC[C@H](Cc3ccc(O)cc3)N2C[C@@H]1Cc1ccc(OC)cc1,-3.4%

row,Structure (SMILES),inhibition
1,CCN(CC)CCCC(C)n1c2nc(=O)[nH]c(=O)c-2nc2cc(Cl)ccc21 (stereo not drawn),49.8% (active)
2,COc1ccc(C(C(=O)NC2CCCCC2)N(C(=O)Cc2c[nH]c3ccccc23)c2ccccc2)cc1OC (stereo not drawn),-2.89%
3,Oc1ccccc1N1CCN(c2ncnc3sc(-c4ccccc4)cc23)CC1,25.7% (active)
4,O=C(O)CC/C(=N\NC(=O)c1ccc(F)cc1)c1ccc(Br)cc1,-10.2%
5,C[C@H]1CN([C@@H](C)CO)C(=O)CCCn2nncc2CO[C@@H]1CN(C)Cc1ccc(Oc2ccccc2)cc1,35.8% (active)
6,Cc1sc2ncn(CC(=O)NCCCC(=O)N3CCN(c4ccccc4F)CC3)c(=O)c2c1C,9.4%
7,O=C(COc1ccccc1)Nc1nonc1NC(=O)COc1ccccc1,3.1%
8,Cc1cccc(NS(=O)(=O)c2ccc(C)c(C(=O)NCC(c3ccccc3)N(C)C)c2)c1 (stereo not drawn),-6.04%
9,CC(C)c1nc2oc3c(N4CCN(C)CC4)ncnc3c2c2c1CCC2,-4.82%
10,Cc1ccc(-c2cnc(C(O)c3cc(Cl)cc(Cl)c3)[nH]2)cc1 (stereo not drawn),10.3%
11,FC(F)(F)c1cccc(N/N=C/c2ccccc2)c1,-6.47%
12,C=CCn1c(=O)c2ccccc2n2c(SCC(=O)N3CCCc4ccccc43)nnc12,10.1%
13,C=Cn1cc[n+](CC(=O)c2ccc(OC)c(OC)c2)c1,8.24%
14,O=C(Oc1ccc(-c2nnco2)cc1)c1ccc(F)c(S(=O)(=O)N2CCOCC2)c1,38.5% (active)
15,CCN1CCN(CCNC(=O)c2ccc3c(c2)NC(=O)/C(=C\c2cccc(Cl)c2)S3)CC1,3.02%
16,Cc1nc2ccccc2cc1OCc1ccc(F)cc1,18% (active)
17,CN(Cc1ccccc1)C(=O)CSc1nc2ccccc2[nH]1,-5.93%
18,CC(OC(=O)c1ccc(NC(=O)CC#N)cc1)C(=O)Nc1ccc(S(=O)(=O)N2CCCC2)cc1 (stereo not drawn),32.6%
19,CCNCCC(=O)N1c2ccccc2Sc2ccc(NC(=O)OCC)cc21,56% (active)
20,CCOC(=O)c1ccn(S(=O)(=O)c2ccc(C)cc2)c1-c1ccccc1,13.3%

row,Structure (SMILES),inhibition
1,CC(C)Oc1cc(F)ccc1-c1cc(C(=O)Nc2ccc(F)cc2)[nH]n1,5.41%
2,COc1ccc(S(=O)(=O)NC(C)C(=O)N2CCCCCC2)cc1 (stereo not drawn),-12.2%
3,COc1cc(CCN=Cc2ccccc2O)c([N+](=O)[O-])cc1OC,1.04%
4,COc1ccc(S(=O)(=O)Nc2cccnc2)c(Cl)c1Cl,9.26%
5,O=C(c1ccc(N2CCOCC2)c([N+](=O)[O-])c1)N1CCN(c2ccccc2F)CC1,-20.3%
6,CCNC(=O)COC(=O)/C=C/c1c(C)nn(Cc2cccc(OC)c2)c1Cl,-14.4%
7,COc1ccc([N+](=O)[O-])cc1C1NN=C(c2cccc3ccccc23)S1 (stereo not drawn),-11%
8,CCOc1ccc(C(=O)Nc2ccc(S(=O)(=O)Nc3cc(C)on3)cc2)cc1,0.49%
9,O=C(c1ccccc1Oc1ccccc1)N1CCN(c2ccc(F)cc2)CC1,4.1%
10,CSc1ncccc1C(=O)NCC(c1ccco1)N1CCCCC1 (stereo not drawn),34.8% (active)
11,COC(=O)C1=C(C)NC(=O)/C1=C/c1ccc(CNS(=O)(=O)c2ccc(C)cc2)o1,8.24%
12,Cc1cccc(N2CCN(Cc3c(C)n(C)n(-c4ccccc4)c3=O)CC2)c1C,12.1%
13,O=C(CC(O)(C(F)(F)F)C(F)(F)F)Nc1ccc(Cl)c(Cl)c1,41.1% (active)
14,CN1CCN(CCCCOc2ccccc2-c2ccccc2)CC1,-6.34%
15,COCC(C)NCc1cc(Br)ccc1OC (stereo not drawn),-2.87%
16,CCCCC(=O)N(C)c1c(CC)nc2c(OCc3ccc(Cl)cc3Cl)cccn12,23.1%
17,COc1ccc(Cl)cc1NC(=O)CN(C)C(=O)c1cc2ccccc2cc1OC,-2.48%
18,CNS(=O)(=O)c1ccc(N2CCCC2=O)c([N+](=O)[O-])c1,-23.5%
